Most compounds without a hit are left out; they make up all but 3.9% or so of the library.
CCHF vOTU inh = blocks the CCHF virus ovarian tumor domain protease; CCHFV vOTU protease, Pep-AMC fluorescence; inhibition, % at 11.5 µM; hit rate 0.55% among 370,000; AID 651958; in the data active = inhibition above about 30%
Anthrax LF prot = blocks Bacillus anthracis lethal factor protease | P15917 | multiplex microsphere protease cleavage assay, LF | inhibition, % at 10 µM | hit rate 0.12% among 360,000 | AID 588501
BoNT-A LC inh2 = inhibitors of Botulinum neurotoxin A light chain protease | multiplex microsphere protease substrate cleavage, flow cytometry | hit rate 0.17% among 360,000 | inhibition, % at 10 µM
Bead autofluor = flagged as autofluorescent in microsphere protease counterscreen; hit rate 3.1% among 360,000; fluorescence intensity (no concentration beside the values); AID 624483; compound autofluorescence counterscreen, microsphere flow cytometry; hits give high values; in the data active = fluorescence intensity above about 16000; inconclusive = no clear call, values can overlap the other calls
3CLpro inhibitor = SARS-CoV 3CLpro protease inhibition; recombinant SARS-CoV 3CLpro, quenched FRET peptide cleavage; inhibition, % at 6 µM; P0C6X7; hit rate 0.14% among 290,000; in the data active = inhibition above about 12%
BoNT-F LC inh = BoNT F light chain protease inhibition; Multiplex microsphere protease cleavage assay, flow cytometry; inhibition, % at 10 µM; hit rate 0.22% among 360,000; AID 588497; in the data active = inhibition above about 35%, passing the limit was not always enough; inconclusive = no clear call, values can overlap the other calls
Hits are given with their value. Rule as the data show it, unless noted: active = inhibition above about 30%; inconclusive = no clear call, values can overlap the other calls; inactive = below that.

Results for CCOC(=O)CSc1nnc(NCC(=O)OC)c(=O)[nH]1 ?
CCHF vOTU inh: inactive; Anthrax LF prot: inactive; BoNT-A LC inh2: inactive; Bead autofluor: 21379; 3CLpro inhibitor: inactive; BoNT-F LC inh: inactive

How did C1CCC2(CC1)C1=C(CCCC1)Nc1nnnn12 do in these assays?
CCHF vOTU inh: inactive; Anthrax LF prot: inactive; BoNT-A LC inh2: inactive; Bead autofluor: 24281; 3CLpro inhibitor: inactive; BoNT-F LC inh: inactive

Results for CC(C)(C)CC(=O)NC(=S)Nc1ccccc1C(F)(F)F ?
CCHF vOTU inh: inactive; Anthrax LF prot: inactive; BoNT-A LC inh2: inactive; Bead autofluor: 24827; 3CLpro inhibitor: inactive; BoNT-F LC inh: inactive

Results for Cc1cccc(NC(=O)c2cc(-c3cc(C)ccc3O)n[nH]2)c1 ?
CCHF vOTU inh: inactive; Anthrax LF prot: inactive; BoNT-A LC inh2: inactive; Bead autofluor: inactive; 3CLpro inhibitor: inactive; BoNT-F LC inh: inactive

How did C=CCn1c(CCNC(=O)c2cccs2)nnc1SCC(=O)c1cccc([N+](=O)[O-])c1 do in these assays?
CCHF vOTU inh: inactive; Anthrax LF prot: inactive; BoNT-A LC inh2: inactive; Bead autofluor: inactive; 3CLpro inhibitor: inactive; BoNT-F LC inh: inactive

What do the screens show for `O=C(c1ccc2c(=O)n(Cc3ccccc3)c(=S)[nH]c2c1)N1CCOCC1`?
CCHF vOTU inh: inactive; Anthrax LF prot: inactive; BoNT-A LC inh2: inactive; Bead autofluor: inactive; 3CLpro inhibitor: inactive; BoNT-F LC inh: inactive

Results for COC(=O)[C@]12C[C@H](CC(=O)N3CCN(C(=O)c4ccco4)CC3)C(=O)N(Cc3ccc4c(c3)OCO4)C1=C[C@H](COCc1ccccc1)O[C@@H]2C ?
CCHF vOTU inh: inactive

Results for S=C(Nc1ccccc1)Nc1ccc(OCc2ccccc2)cc1 ?
CCHF vOTU inh: inactive; Anthrax LF prot: inactive; BoNT-A LC inh2: inconclusive; Bead autofluor: 19054; 3CLpro inhibitor: inactive; BoNT-F LC inh: inactive

How did Cc1[nH]n(-c2ccccc2)c(=O)c1N=Nc1cccc([N+](=O)[O-])c1 do in these assays?
CCHF vOTU inh: inactive; Anthrax LF prot: inactive; BoNT-A LC inh2: inactive; Bead autofluor: inactive; 3CLpro inhibitor: inactive; BoNT-F LC inh: 42

How did CN(CCc1ccccc1)C(=O)c1ccc2c(c1)ncn2C1CCCCC1 do in these assays?
CCHF vOTU inh: inactive

What do the screens show for `Cc1ccccc1NC(=O)CCN1C(=O)CSC1=O`?
CCHF vOTU inh: inactive; Anthrax LF prot: inactive; BoNT-A LC inh2: inactive; Bead autofluor: inactive; 3CLpro inhibitor: inactive; BoNT-F LC inh: inactive

Results for O=C(c1ccc2c(c1)C(=O)NC2=O)c1ccc2c(c1)C(=O)NC2=O ?
CCHF vOTU inh: inactive

Results for COC(=O)CCN1CCSCCS1(=O)=O ?
CCHF vOTU inh: inactive

How did COc1ccc(OC)c(NC(=O)c2ccccc2SC)c1 do in these assays?
CCHF vOTU inh: inactive; Anthrax LF prot: inactive; BoNT-A LC inh2: inactive; Bead autofluor: 16141; 3CLpro inhibitor: inactive; BoNT-F LC inh: inactive

Results for CCN(CC)S(=O)(=O)c1cccc(-c2nnc(SCC(=O)NC3CCCC3)n2N)c1 ?
CCHF vOTU inh: inactive; Anthrax LF prot: inactive; BoNT-A LC inh2: inactive; Bead autofluor: 20557; 3CLpro inhibitor: inactive; BoNT-F LC inh: inactive

Results for COCCn1c(=S)[nH]c2cc(C(=O)N3CCN(c4ccccc4OC)CC3)ccc2c1=O ?
CCHF vOTU inh: inactive; Anthrax LF prot: inactive; BoNT-A LC inh2: inconclusive; Bead autofluor: 22207; 3CLpro inhibitor: inactive; BoNT-F LC inh: inactive

Results for COc1ccc2c(c1)[C@@H](NC(=O)c1ccncc1)[C@H](C)[C@H]2c1ccccc1 ?
CCHF vOTU inh: inactive

How did COC(=O)C1=C(C)N(Cc2ccccc2C(F)(F)F)C(=NCC2CC2)NC1CCc1ccccc1 (centres undefined) do in these assays?
CCHF vOTU inh: inactive

Results for O=C(NCc1c(F)cccc1F)C1CCCN(c2ncccn2)C1 (centres undefined) ?
CCHF vOTU inh: inactive

Results for O=C(OCc1cn(Cc2cc(F)cc(F)c2)nn1)N1CCOCC1 ?
CCHF vOTU inh: inactive

What do the screens show for `COC(=O)COC(=O)c1ccc(-n2nnnc2SC)cc1`?
CCHF vOTU inh: inactive; Anthrax LF prot: inactive; BoNT-A LC inh2: inactive; Bead autofluor: 22577; 3CLpro inhibitor: inactive; BoNT-F LC inh: inactive

How did CC(C)(C)NC(=O)CSc1nc2ccc(Nc3nc(N4CCOCC4)nc(N4CCOCC4)n3)cc2s1 do in these assays?
CCHF vOTU inh: inactive; Anthrax LF prot: inactive; BoNT-A LC inh2: inactive; Bead autofluor: inactive; 3CLpro inhibitor: inactive; BoNT-F LC inh: inactive
